{"source": "PubChem BioAssay AID588342", "about": "(National Center for Advancing Translational Sciences (NCATS), 2011)", "note": "Among all 360,000 compounds or so, about 25,000 (6.9%) were called active. Inconclusive results (about 9%) are left out. Calls follow the shape of the dose curve; as a rule, active = well fitted inhibition curve with a large enough effect; inconclusive = small, poorly fitted or top-dose-only effect; inactive = flat fitted curve, though single readings scatter. Shown is part of a subset that was picked to be rich in actives. A call without a number means that no potency is given here. Potency is read from the fitted curve at half-maximal effect.", "data": [{"target": "Luciferin 4-monooxygenase (Photinus pyralis) (UniProt P08659)", "sequence (P08659 whole entry, looked up)": "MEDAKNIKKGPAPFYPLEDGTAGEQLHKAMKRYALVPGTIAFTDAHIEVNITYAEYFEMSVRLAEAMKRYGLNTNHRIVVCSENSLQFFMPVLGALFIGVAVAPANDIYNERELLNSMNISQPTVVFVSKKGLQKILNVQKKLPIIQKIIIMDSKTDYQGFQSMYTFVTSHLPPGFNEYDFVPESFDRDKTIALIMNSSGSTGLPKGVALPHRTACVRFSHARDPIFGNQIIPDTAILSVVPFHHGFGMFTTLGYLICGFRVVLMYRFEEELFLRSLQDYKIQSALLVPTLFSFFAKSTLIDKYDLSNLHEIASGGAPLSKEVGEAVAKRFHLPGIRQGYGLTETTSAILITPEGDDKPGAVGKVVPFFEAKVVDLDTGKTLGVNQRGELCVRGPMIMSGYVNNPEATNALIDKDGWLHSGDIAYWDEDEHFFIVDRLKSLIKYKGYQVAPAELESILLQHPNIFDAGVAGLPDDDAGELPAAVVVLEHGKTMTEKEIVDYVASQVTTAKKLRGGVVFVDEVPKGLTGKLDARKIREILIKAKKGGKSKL", "assay": "qHTS profiling assay for firefly luciferase inhibitor/activator using purifed enzyme and Km concentrations of substrates (counterscreen for miR-21 project); also: nearly all actives have a fitted effect of over 55% in size", "settings": "purified FLuc, luminescence inhibition; series mostly up to 57.5 µM", "summary_of_the_method": "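Purified P. pyralis luciferase, 10 nM final, with Km-level 10 uM D-luciferin and 10 uM ATP in 50 mM Tris acetate pH 7.5, 10 mM Mg acetate, 0.01% Tween-20, 0.05% BSA; 6-point qHTS titration about 60 µM downward; luminescence read.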", "values": [{"smiles": "O=C(Nc1ccc2c(c1)OCO2)c1sc2cc(Cl)ccc2c1Cl", "Potency": "inactive"}, {"smiles": "Cc1cccc2c(=O)n3c(nc12)CCCCC3", "Potency": "inactive"}, {"smiles": "CCn1cc(C(=O)NCCc2ccccc2)c(=O)c2cc(S(=O)(=O)N3CCCCCC3)ccc21", "Potency": "inactive"}, {"smiles": "CCOC(=O)c1sc(NC(=O)/C=C/c2ccc(C(C)C)cc2)c(C(=O)OCC)c1C", "Potency": "inactive"}, {"smiles": "CN(C)S(=O)(=O)c1ccc(NC(=O)COC(=O)c2n[nH]c3ccccc23)cc1", "Potency": "inactive"}, {"smiles": "CCCCN(C(=O)C1CCC1)c1c(N)n(Cc2ccccc2)c(=O)[nH]c1=O", "Potency": "inactive"}, {"smiles": "Cc1ccc2oc(C(=O)Nc3ccc(S(=O)(=O)N4CCCCCC4)cc3)cc(=O)c2c1", "Potency": "inactive"}, {"smiles": "CC(C)c1csc(CN2CCC(CO)(Cc3ccccc3)CC2)n1", "Potency": "6.75 µM (active)"}, {"smiles": "COc1ccc(C(C#N)Nc2ccc(C)cc2)cc1", "note": "(configuration not stated)", "Potency": "1.69 µM (active)"}, {"smiles": "COc1cc2ccccc2cc1C(=O)Nc1nc(C)c(C(C)=O)s1", "Potency": "4.78 µM (active)"}, {"smiles": "CC(=O)N(C)c1ccc(NC(=O)Nc2cccc3ccccc23)cc1", "Potency": "8.49 µM (active)"}, {"smiles": "CCOC(=O)c1ccc(NC(=O)CNC(=O)c2ccco2)cc1", "Potency": "inactive"}, {"smiles": "O=C(CN1CCc2ccccc2C1)Nc1cccc(S(=O)(=O)N2CCOCC2)c1", "Potency": "inactive"}, {"smiles": "COc1ccccc1Oc1ccc(N/C=C2/CCCC2=O)cc1", "Potency": "inactive"}, {"smiles": "CCOC(=O)c1ccc(NC(=S)Nc2cc(C)cc(C)n2)cc1", "Potency": "inactive"}, {"smiles": "O=C(CCc1ccccc1)Nc1nn[nH]n1", "Potency": "inactive"}, {"smiles": "CN(Cc1ccccc1)c1ccc(-c2nc(-c3ccccc3)no2)cc1[N+](=O)[O-]", "Potency": "inactive"}, {"smiles": "COc1ccc(OCC(=O)Nc2ccc(NC(=O)c3ccco3)c(C)c2)cc1", "Potency": "inactive"}, {"smiles": "Cc1sc2ncn(CC(=O)NCCCC(=O)N(C)Cc3ccccc3)c(=O)c2c1C", "Potency": "inactive"}, {"smiles": "O=C(Nc1ccc(S(=O)(=O)Nc2nccs2)cc1)c1cccc(S(=O)(=O)N2CCOCC2)c1", "Potency": "inactive"}, {"smiles": "COc1ccc2[nH]c3c(c2c1)CCN(C(=O)CCC1CCCC1)C3c1ccc(F)cc1", "note": "(configuration not stated)", "Potency": "inactive"}, {"smiles": "O=C(Nc1cccc([N+](=O)[O-])c1)N1CCc2ccccc2C1", "Potency": "21.3 µM (active)"}, {"smiles": "CCc1cccc(NC(=O)CCC(=O)O)c1", "Potency": "inactive"}, {"smiles": "O=C(NCC(c1ccc(Cl)cc1)N1CCOCC1)c1ccccc1F", "note": "(configuration not stated)", "Potency": "inactive"}, {"smiles": "COc1ccc(-n2nc(C(=O)NCC(=O)N3CCC(C(N)=O)CC3)c3ccccc3c2=O)cc1OC", "Potency": "12 µM (active)"}, {"smiles": "O=C(NCCc1ccccc1)c1ccc2c(c1)N(Cc1ccccc1)C(=O)c1ccccc1S2(=O)=O", "Potency": "inactive"}, {"smiles": "COc1ccc(-c2nnc3n2CCCCC3)cc1", "Potency": "inactive"}, {"smiles": "COc1ccc(C/C(C)=N/NC(=O)c2cc(C)oc2C)cc1", "Potency": "inactive"}, {"smiles": "CCOc1cc(C(=O)Nc2nnc3n2CCS3)cc(OCC)c1OCC", "Potency": "inactive"}, {"smiles": "O=C(Nc1cc(C(F)(F)F)ccc1Cl)c1nc2ccccc2nc1N1CCCCC1", "Potency": "inactive"}, {"smiles": "Cc1ccc(S(=O)(=O)NCc2nc3nc(C)cc(C)n3n2)cc1", "Potency": "inactive"}, {"smiles": "COc1ccc(S(=O)(=O)Nc2ccc3cn[nH]c3c2)cc1[N+](=O)[O-]", "Potency": "inactive"}, {"smiles": "CCc1nnc(NC(=O)c2cc(S(=O)(=O)N3CCCCC3)ccc2C)s1", "Potency": "inactive"}, {"smiles": "COc1cc(CN2CC(C)CC(C)C2)cc([N+](=O)[O-])c1O", "note": "(configuration not stated)", "Potency": "inactive"}, {"smiles": "O=C(NCC(=O)N1CCN(c2ccccc2O)CC1)c1ccc2ccccc2c1", "Potency": "inactive"}, {"smiles": "O=c1c2ccccc2n(Cc2cccc(Cl)c2)c(=O)n1Cc1ccccc1", "Potency": "inactive"}, {"smiles": "COc1cc(Cl)c(NC(=O)CC(C)S(=O)(=O)c2cc3c(cc2C)NC(=O)CO3)c(OC)c1", "note": "(configuration not stated)", "Potency": "inactive"}, {"smiles": "COc1cc(SC)ccc1C(=O)NCCOc1ccccc1Cl", "Potency": "6.01 µM (active)"}, {"smiles": "COc1ccc(CNC(=O)COC(=O)c2ccc(C)c(S(=O)(=O)N3CCOCC3)c2)cc1OC", "Potency": "inactive"}, {"smiles": "Cc1ccc(Nc2nc(N3CCOCC3)nc(N3CCOCC3)n2)cc1Cl", "Potency": "inactive"}, {"smiles": "O=C(CN(c1ccccc1)S(=O)(=O)c1ccc(Cl)cc1)Nc1ccccc1C(=O)N1CCCC1", "Potency": "inactive"}, {"smiles": "COc1ccc(NC(=O)c2cc3cc(C)ccc3n2C)cc1", "Potency": "inactive"}, {"smiles": "CC(C)c1c(C(=O)N/N=C/c2ccc(-c3ccccc3)cc2)nnn1-c1nonc1N", "Potency": "inactive"}, {"smiles": "Cc1cc(C)cc(NC(=O)NC2CCN(CC(=O)Nc3cccc(Cl)c3C)CC2)c1", "Potency": "inactive"}, {"smiles": "O=C1N/C(=N\\N=C\\c2ccco2)SC1Cc1ccc(F)cc1", "note": "(configuration not stated)", "Potency": "inactive"}, {"smiles": "CC(C)CNc1ncnc2c1nnn2C", "Potency": "inactive"}, {"smiles": "COc1ccc(/C(C)=N/Nc2cc(C(F)(F)F)ccc2Cl)c(OC)c1", "Potency": "inactive"}, {"smiles": "NS(=O)(=O)c1cc(C(=O)NCCOc2ccccc2)c(Cl)cc1Cl", "Potency": "inactive"}, {"smiles": "CCCCN(C(=O)C(CCSC)N1C(=O)c2ccccc2C1=O)c1c(N)n(CCC)c(=O)[nH]c1=O", "note": "(configuration not stated)", "Potency": "inactive"}, {"smiles": "COc1cccc(C(=O)Nc2nc3ccc(S(C)(=O)=O)cc3s2)c1", "Potency": "6.01 µM (active)"}, {"smiles": "Cc1cccc(C(CC(=O)NCC2(c3ccccc3)CCCC2)c2ccccc2)c1O", "note": "(configuration not stated)", "Potency": "inactive"}, {"smiles": "Cc1ccc(-c2nc(-c3ccncc3)no2)c(C)c1", "Potency": "2.13 µM (active)"}, {"smiles": "CCCOc1cccc(C(=O)Nc2ccccc2C(=O)N2CCN(C)CC2)c1", "Potency": "inactive"}, {"smiles": "COc1ccc(C(=O)c2oc3ccccc3c2NC(=O)COc2cccc(C)c2)cc1", "Potency": "inactive"}, {"smiles": "O=C(c1cnn(-c2ccc(F)cc2)c1-n1cccc1)N1CCN(c2ccc(F)cc2)CC1", "Potency": "inactive"}, {"smiles": "CCN(C(=O)COC(=O)Cc1c(F)cccc1Cl)c1c(N)n(Cc2ccccc2)c(=O)[nH]c1=O", "Potency": "inactive"}, {"smiles": "O=C(Nc1ccc(Br)cc1)c1cc2nc(-c3ccccc3)cc(-c3ccccc3)n2n1", "Potency": "inactive"}, {"smiles": "CN1c2ccc(Cl)cc2-c2nc(SCC(=O)Nc3cc(F)ccc3F)ncc2S1(=O)=O", "Potency": "inactive"}, {"smiles": "COc1cccc(CNC(=O)COC(=O)CN2C(=O)NC3(CCCCC3C)C2=O)c1", "note": "(configuration not stated)", "Potency": "inactive"}, {"smiles": "Cc1ccc(NS(=O)(=O)c2ccc3c(c2)CC(=O)N3)cc1Cl", "Potency": "inactive"}, {"smiles": "Cc1ccc(NC(=O)Nc2sc3nc4n(c(=O)c3c2C)CCC(C)CC4)c(Cl)c1", "note": "(configuration not stated)", "Potency": "inactive"}, {"smiles": "COc1ccccc1CN(C)C(=O)c1cc2ccccc2o1", "Potency": "inactive"}, {"smiles": "COc1ccccc1NC(=O)c1sc2nc(C)c(C(=O)Nc3ccc(Cl)cc3)c(-c3ccc(Br)cc3)c2c1N", "Potency": "inactive"}, {"smiles": "Cc1ccc(CCNC(=O)c2ccc3c(c2)nc2n3CCC(C)C2)cc1", "note": "(configuration not stated)", "Potency": "inactive"}, {"smiles": "CN(C)S(=O)(=O)c1cc(C(=O)Nc2ccn(C)n2)c(Cl)cc1Cl", "Potency": "inactive"}, {"smiles": "O=C(O)c1ccc2c(c1)N(Cc1ccc(F)cc1)C(=O)c1ccccc1S2=O", "note": "(configuration not stated)", "Potency": "inactive"}, {"smiles": "O=C(CSc1nnc(-c2ccncc2)o1)NCc1ccc(Cl)cc1", "Potency": "inactive"}, {"smiles": "O=C1c2ccccc2C(=O)N1Cc1cc(-c2ccccc2Cl)no1", "Potency": "inactive"}, {"smiles": "CCC(=O)N1c2ccc(S(=O)(=O)CCC(=O)N3CCN(c4ccccc4)CC3)cc2CC1C", "note": "(configuration not stated)", "Potency": "inactive"}, {"smiles": "CC(=O)N1CCc2cc(Br)cc(S(=O)(=O)CCC(=O)NCCc3ccc(Cl)cc3)c21", "Potency": "inactive"}, {"smiles": "Cc1cc(Cl)ccc1OCc1nc(-c2ccncc2)no1", "Potency": "10.7 µM (active)"}, {"smiles": "O=C(CCCn1c(=O)c2cccn2c2cccnc21)NCc1ccc(F)cc1", "Potency": "inactive"}, {"smiles": "O=C1N=C(N2CCOCC2)S/C1=C\\C=C/c1ccccc1", "Potency": "10.7 µM (active)"}, {"smiles": "COC(=O)c1c(NC(=O)C(C)Oc2ccc(Cl)c(C)c2)sc(C)c1C", "note": "(configuration not stated)", "Potency": "inactive"}, {"smiles": "CCOc1ccc(NC(=O)COc2ccc(C(=O)N3CCC(C(N)=O)CC3)cc2OC)cc1", "Potency": "inactive"}, {"smiles": "CC1CCCN(Cc2c(O)ccc3c(=O)c(Oc4ccc(C(C)(C)C)cc4)c(C(F)(F)F)oc23)C1", "note": "(configuration not stated)", "Potency": "inactive"}, {"smiles": "Cc1cnc(NC(=O)C2CCCC2)s1", "Potency": "inactive"}, {"smiles": "CCOC(=O)N1CCc2c(sc(NCc3cccc(F)c3)c2C(=O)Nc2ccccc2OCC)C1", "Potency": "inactive"}, {"smiles": "COc1cccc(CNC(=O)CCc2nc(-c3ccc(C)cc3)no2)c1", "Potency": "inactive"}, {"smiles": "CNS(=O)(=O)c1cccc(C(=O)NCC2CCCCC2)c1", "Potency": "inactive"}, {"smiles": "CCC(C)NC(=O)c1ccc(NC(=O)CC2SC(N3CCCCC3)=NC2=O)cc1", "note": "(configuration not stated)", "Potency": "inactive"}, {"smiles": "C/C(=N\\NC(=O)CSc1nc2ccccc2c(=O)n1-c1ccccc1C)c1cccs1", "Potency": "inactive"}, {"smiles": "CNC(=O)c1csc(-c2ccccc2)n1", "Potency": "inactive"}, {"smiles": "C/C(CC(=O)Nc1cccc(F)c1)=N\\NC(=O)C(=O)NC1CCCCC1", "Potency": "inactive"}, {"smiles": "CC(=O)c1c(C)[nH]c(C(=O)OCC(=O)Nc2c(C)n(C)n(-c3ccccc3)c2=O)c1C", "Potency": "inactive"}, {"smiles": "O=c1c(-c2cccc(Cl)c2)c[nH]n1-c1ccccc1", "Potency": "26.9 µM (active)"}, {"smiles": "O=C(CSc1ccc(-c2ccc(Br)cc2)nn1)NCC1CCCO1", "note": "(configuration not stated)", "Potency": "15.1 µM (active)"}, {"smiles": "COc1cc(/C=N\\Nc2nc(-c3cccs3)c(NC(C)=O)s2)ccc1O", "Potency": "7.57 µM (active)"}, {"smiles": "CCOc1ccc(CNCCSc2nnnn2C)cc1", "Potency": "inactive"}, {"smiles": "COc1ccc(C(CC(=O)c2ccccc2)S(=O)(=O)c2ccccc2)cc1", "note": "(configuration not stated)", "Potency": "0.478 µM (active)"}, {"smiles": "Cc1cc(C)c2sc(NC(=O)c3ccc(S(=O)(=O)N4CCCC4)cc3)nc2c1", "Potency": "inactive"}, {"smiles": "O=C(Nc1cccc(F)c1)NC1CCCCCCC1", "Potency": "15.1 µM (active)"}, {"smiles": "O=C(Nc1ccc(C2CC2(Cl)Cl)cc1)c1cccc([N+](=O)[O-])c1", "note": "(configuration not stated)", "Potency": "12 µM (active)"}, {"smiles": "CCOC(=O)CNC(=O)c1cc2c(=O)n3cccc(C)c3nc2s1", "Potency": "inactive"}, {"smiles": "CCOC(=O)c1cc2cc(C)ccc2[nH]1", "Potency": "12 µM (active)"}, {"smiles": "O=C(Nc1ccc(Oc2ccccc2)cc1)C1CCN(S(=O)(=O)c2ccc(Cl)cc2)CC1", "Potency": "inactive"}, {"smiles": "CC(C)(C)OC(=O)N/N=C/c1cn(-c2ccccc2)nc1-c1cccnc1", "Potency": "inactive"}, {"smiles": "O=C1/C(=C/c2cccs2)CCc2ccccc21", "Potency": "0.757 µM (active)"}, {"smiles": "CN(CC(=O)Nc1ccc(N2CCOCC2)cc1)CC(=O)Nc1ccccc1[N+](=O)[O-]", "Potency": "inactive"}, {"smiles": "O=c1c2cc(-c3ccccc3)sc2nc2n1N=C(c1cccs1)CS2", "Potency": "0.601 µM (active)"}, {"smiles": "CCCc1nc2c(C)cc(-c3nc4ccccc4n3C)cc2n1Cc1ccc(-c2ccccc2C(=O)O)cc1", "Potency": "13.5 µM (active)"}, {"smiles": "C/C(=N/NC(=O)c1ccncc1)c1ccc2c(c1)OCO2", "Potency": "inactive"}]}]}
